According to PubChem BioAssay (NCI):
The panel holds about 79,000 compounds, 15% with a hit somewhere; the sample as a whole holds those more often. Active and inactive are the calls of the source. No stated cut-off is given here; in the data, active means growth inhibition above about 70%; inactive means the rest.

experiment: NCI Yeast Anticancer Drug Screen. Data for the sgs1 mgt1 strain (AID 161);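 further: 0% = growth of cultures given vehicle only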; conditions: S. cerevisiae sgs1 mgt1 strain, at 50.0 µM, stronger effect = higher value
In short: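 Yeast cells carrying a defined DNA-repair defect were exposed to test compounds. Growth inhibition was measured relative to vehicle-treated controls.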

Row | Structure (SMILES) | growth inhibition
1 | Nc1ccc2ccccc2c1S(=O)(=O)O | 15% (inactive)
2 | CCSCC1OC(n2cnc3c(=S)nc(N)[nH]c32)C(O)C1O (stereo not drawn) | -0.75% (inactive)
3 | Cc1cc(Cc2cc(C)c(O)c(CN(C)C)c2)cc(CN(C)C)c1O | 1.35% (inactive)
4 | Cc1cccc(N=Cc2ccc(N(CCC#N)S(=O)(=O)c3ccccc3)cc2C)c1 | -54.9% (inactive)
5 | CCOC(=O)C(CNCc1ccccc1)(c1ccccc1)c1ccccc1 | -23.9% (inactive)
6 | N#CC(NC(=O)NCCCl)c1ccccc1 (stereo not drawn) | -1.4% (inactive)
7 | C#CCCOC(=O)c1ccccc1OC(C)=O | -2.3% (inactive)
8 | CCOCCC(=O)OCCC(C)OC (stereo not drawn) | 11.2% (inactive)
9 | CC(C)C1CCC(C)(C(N)=O)C1 (stereo not drawn) | -1.3% (inactive)
10 | CC(=O)C1CCC2C3CCC4CC5(CCC4(C)C3C(=O)CC12C)NC(C(=O)O)CS5 (stereo not drawn) | 5.85% (inactive)
11 | COC(=O)NS(=O)(=O)C1=Cc2cccc3cccc1c23 | 9.25% (inactive)
12 | CC(C)C1=C(Cc2ccccc2)C(=O)O/C1=C\c1ccc(O)c(Cl)c1 | 28.2% (inactive)
13 | COc1cccc(-n2cnc3c(SC)ncnc32)c1 | 4.75% (inactive)
14 | Cc1ccc(S(=O)(=O)OI(O)CC(F)(F)F)cc1 | -2.5% (inactive)
15 | O=C1CCCS(=O)(=O)CCC1 | -8.2% (inactive)
16 | CC(=O)Nc1ccc(/C=C/c2csnn2)cc1 | 11.9% (inactive)
17 | COc1cccc2c1C(CO)N1C(C#N)C3CC(C(=O)O)C(C1C2)N3C (stereo not drawn) | -28.3% (inactive)
18 | O=C(O)c1ccc(CSc2ccccc2C(=O)O)cc1 | -6.95% (inactive)
